Screening results from PubChem.
MOR-DOR inv ag – inverse agonist of human OPRM1-OPRD1 heterodimerization. AID 504357. cell-based MOR-DOR heterodimer luminescence, inverse agonism. inhibition, % at 9.3 µM. actives 0.21% (n = 340,000). P35372+P41143; in the data active = inhibition above about 22%, passing the limit was not always enough
HTR5A inv ctr – inverse agonist of human HTR5A in OPRM1-OPRD1 counter-screen; P47898; inhibition, % at 9.3 µM; actives 0.083% (n = 340,000); HTR5A cell line, luminescence, inverse agonism; AID 504634; in the data active = inhibition mostly above about 23%, no sharp cut-off; inactive = mostly below about 18%
Target sequence (P47898 whole entry, looked up): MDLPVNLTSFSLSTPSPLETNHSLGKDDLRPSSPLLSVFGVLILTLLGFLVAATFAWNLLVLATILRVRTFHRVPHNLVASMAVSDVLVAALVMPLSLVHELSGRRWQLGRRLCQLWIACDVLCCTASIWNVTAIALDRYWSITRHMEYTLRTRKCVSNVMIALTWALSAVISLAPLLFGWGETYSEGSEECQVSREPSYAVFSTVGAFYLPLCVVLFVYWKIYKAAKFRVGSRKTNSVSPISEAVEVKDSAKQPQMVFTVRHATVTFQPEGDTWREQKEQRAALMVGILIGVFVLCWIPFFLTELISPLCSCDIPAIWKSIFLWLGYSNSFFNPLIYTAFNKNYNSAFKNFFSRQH
HTR5A ag – activates human HTR5A in OPRM1-OPRD1 agonist counter-screen | P47898 | HTR5A agonist assay, luminescence, cell-based | activation, % at 9.3 µM | actives 0.61% (n = 340,000) | AID 504692; in the data active = activation mostly above about 9.5%, no sharp cut-off; inactive = mostly below about 7.6%
OPRM1-OPRD1 ag – agonists of human mu-delta opioid receptor heterodimerization | activation, % at 9.3 µM | actives 0.3% (n = 340,000) | cells, OPRM1-OPRD1 heterodimerization, luminescence | P35372+P41143; in the data active = activation above about 18%
HGIII-sPLA2 inh – Inhibits HGIII-sPLA2 liposome hydrolysis, primary screen; Q9NZ20; QFRET BODIPY PC-A2 liposome hydrolysis, fluorescence; inhibition, % at 12.2 µM; actives 0.56% (n = 370,000);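 active = inhibition above mean plus 3 SD of compounds lying within the high and low control bounds, cut at about 19% in these data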
HTR2A ag – activates the mouse 5-HT2A serotonin receptor | actives 0.66% (n = 360,000) | AID 624169 | P35363 | activation, % at 7.6 µM | CHO-K1 mHTR2A beta-arrestin complementation, luminescence; percent of 30 µM serotonin response;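 active = activation above a run cutoff, the mean activation of all tested compounds plus 3 SD, cut at about 14% in these data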
OPRM1 ag – counter-screen for mouse HTR2A agonists: human mu opioid receptor agonists | shares compounds with HTR2A ag | U2OS OPRM1 beta-arrestin PathHunter, luminescence; DMSO 0%, DAMGO 9.3 µM 100% | activation, % at 9.3 µM | actives 5.3% (n = 2,300);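 active = mean activation above the mean of DMSO-only wells plus 3 SD, cut at about 0.5% in these data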
Target sequence (P35372 whole entry, looked up): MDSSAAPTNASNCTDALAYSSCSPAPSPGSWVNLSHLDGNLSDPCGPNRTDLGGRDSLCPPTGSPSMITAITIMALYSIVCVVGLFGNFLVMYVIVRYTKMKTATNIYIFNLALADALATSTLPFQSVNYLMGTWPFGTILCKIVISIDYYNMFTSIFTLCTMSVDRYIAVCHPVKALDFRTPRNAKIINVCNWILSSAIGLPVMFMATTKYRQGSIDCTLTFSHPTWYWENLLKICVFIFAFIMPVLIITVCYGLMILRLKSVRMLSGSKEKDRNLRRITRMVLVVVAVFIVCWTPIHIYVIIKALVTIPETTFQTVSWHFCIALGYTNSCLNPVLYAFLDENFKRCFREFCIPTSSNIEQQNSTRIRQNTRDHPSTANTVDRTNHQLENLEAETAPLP
m5-HT2A ag conf – mouse HTR2A agonism confirmed | shares compounds with HTR2A ag | actives 19% (n = 2,300) | CHO-K1 PathHunter beta-arrestin recruitment, luminescence; DMSO 0%, 30 µM serotonin 100% | activation, % at 7.6 µM;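 active = mean activation across triplicates above the hit threshold derived in the original primary screen, cut at about 15% in these data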
sPLA2 confirm – human GIII-sPLA2 inhibition, confirmation | shares compounds with HGIII-sPLA2 inh | recombinant hGIII-sPLA2, BODIPY PC-A2 QFRET fluorescence | inhibition, % at 12.2 µM | actives 34% (n = 2,000);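 active = mean inhibition across triplicates above the hit cutoff set in the earlier primary screen, cut at about 19% in these data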
535nm interf – counter-screen for HGIII-sPLA2 inhibitors: 535nm fluorescence interference; inhibition, % at 12.2 µM; shares compounds with HGIII-sPLA2 inh; BODIPY FL product fluorescence interference, QFRET; actives 8.5% (n = 2,000); AID 743282;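 active = average inhibition above the solvent-only control mean plus 3 SD, cut at about 6% in these data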
BODIPY interf DR – 535nm optical interference dose response, HGIII-sPLA2 counter-screen; shares compounds with HGIII-sPLA2 inh; BODIPY FL product fluorescence interference, cell-free; IC50, µM; 240 tested, under 10 active; AID 743455;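 active = IC50 at or below 10 µM; inactive = IC50 above 10 µM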
Large screens that a line does not name were inactive (follow-up assays come after a bar, where shown); ! = not active in a repeat. Only some compounds are listed: those with a hit (about 2.2% of all), similar ones and a draw of the others.

CC12Nc3ccccc3C(=O)N1Cc1cnnn1-c1ccccc12 (configuration not stated)	none (no result: MOR-DOR inv ag, HTR5A inv ctr, HTR5A ag, OPRM1-OPRD1 ag)
Cc1cccc(N=Nc2ccc(N(C)C)cc2)c1	HGIII-sPLA2 inh 19.5 | sPLA2 confirm 27.3 | 535nm interf inactive
CCCOC(=O)c1ccc(-[n+]2c(-c3ccccc3)cc(-c3ccccc3)cc2-c2ccccc2)cc1	HGIII-sPLA2 inh 26.3 | sPLA2 confirm inactive | 535nm interf inactive
CCOC(=O)[C@]12Cc3c(cc(OC)c(OC)c3OC)[C@H]1N(C1CCCCC1)C(=O)c1ccccc12	none (no result: MOR-DOR inv ag, HTR5A inv ctr, HTR5A ag, OPRM1-OPRD1 ag)
Clc1cc(Cl)cc(CN2Cc3ccccc3-n3nncc3C2)c1	none (no result: MOR-DOR inv ag, HTR5A inv ctr, HTR5A ag, OPRM1-OPRD1 ag, HTR2A ag)
CCN(CC)C(=O)N[C@H]1C[C@@H]2c3cccc4[nH]cc(c34)C[C@H]2N(C)C1	HTR2A ag 38.9 | OPRM1 ag inactive | m5-HT2A ag conf 92.8
O=C(Cc1ccccc1)N1CCN(Cc2ccccc2Cl)CC1	HTR2A ag 21.7 | OPRM1 ag inactive | m5-HT2A ag conf inactive
COc1cc(CC(C)N)c(OC)cc1I (configuration not stated)	HGIII-sPLA2 inh 23.6!, HTR2A ag 69.7 | OPRM1 ag inactive | m5-HT2A ag conf 38.8 | sPLA2 confirm inactive | 535nm interf inactive
O=c1[nH]c(O)c(/C=C2/C=CC(c3cc(Cl)ccc3Cl)=N2)c(=O)[nH]1	HGIII-sPLA2 inh 19.8 | sPLA2 confirm inactive | 535nm interf inactive
C=C1[C@@H](C)C2[C@H](Cc3ccccc3)NC(=O)[C@]23[C@H](OC(C)=O)/C=C/[C@@](C)(O)C(=O)[C@@H](C)C/C=C/[C@H]3[C@@H]1O (some centres not stated)	none (no result: MOR-DOR inv ag, HTR5A inv ctr, HTR5A ag, OPRM1-OPRD1 ag, HTR2A ag)
C/C(=N\N1CCN(C)CC1)c1c(O)[nH]c(=O)[nH]c1=O	HGIII-sPLA2 inh 19.6 | sPLA2 confirm inactive | 535nm interf inactive
COP(=O)(OC)C(C)NC(=O)OCc1ccccc1 (configuration not stated)	none (no result: MOR-DOR inv ag, HTR5A inv ctr, HTR5A ag, OPRM1-OPRD1 ag, HTR2A ag)
N#CCCC#N	none (no result: MOR-DOR inv ag, HTR5A inv ctr, HTR5A ag, OPRM1-OPRD1 ag, HTR2A ag)
CC[C@@H]1C(=O)OC[C@@H]1Cc1cncn1C	HTR2A ag 17.8! | OPRM1 ag inactive | m5-HT2A ag conf inactive
COc1ccc(CCNCc2sccc2C)cc1OC	HTR2A ag 32.2 | OPRM1 ag inactive | m5-HT2A ag conf inactive
CC1(O)CCC2C3CCC4=CC(=O)CCC4(C)C34OC4CC21C (configuration not stated)	none
CN1C[C@H](CNC(=O)OCc2ccccc2)C[C@@H]2c3cccc4c3c(cn4C)C[C@H]21	none
O/N=C/c1c[nH]c2ccccc12	none
Cc1c(P(=S)(c2ccccc2)c2ccccc2)[n+]2ccccc2n1C	none
CCCC(=O)N1c2ccc(Cl)cc2C(c2ccccc2)=NCC1C(=O)NC(C)(C)C (configuration not stated)	none (no result: MOR-DOR inv ag, HTR5A inv ctr, HTR5A ag, OPRM1-OPRD1 ag, HTR2A ag)
O=c1cccc2n1CC1CC2CN(C(c2cccc(F)c2)c2sc3ncnn3c2O)C1 (configuration not stated)	HTR2A ag 16.5 | OPRM1 ag inactive | m5-HT2A ag conf inactive
O=P(OCCCl)(OCCCl)OCCCl	none (no result: MOR-DOR inv ag, HTR5A inv ctr, HTR5A ag, OPRM1-OPRD1 ag, HTR2A ag)
CC(=O)C1CCC2C3CCC4CC(O)CCC4(C)C3CCC12C (configuration not stated)	none
C[C@H](NC(=O)N1C[C@H]2C[C@@H](C1)c1cccc(=O)n1C2)C(=O)Nc1cccc(F)c1	none
COc1ccc(CCNCc2ccc(C)s2)cc1OC	HTR2A ag 15.5 | OPRM1 ag inactive | m5-HT2A ag conf inactive
Cc1ccc(CN2Cc3ccc(Br)cc3-n3nncc3C2)cc1	none (no result: MOR-DOR inv ag, HTR5A inv ctr, HTR5A ag, OPRM1-OPRD1 ag)
O=c1[nH]c(=O)n(Cc2ccco2)c(O)c1/C=N/N1CCCCCC1	none
COc1ccccc1CCNC1CCCCCC1	none
COc1ccccc1CCNC1CCCC(C)C1 (configuration not stated)	HGIII-sPLA2 inh 22.9 | sPLA2 confirm inactive | 535nm interf inactive
O=C(O)c1ccc(-[n+]2c(-c3ccccc3)cc(-c3ccccc3)cc2-c2ccccc2)cc1	none
O=c1cccc2n1CC1CC2CN(Cc2ccc3c(c2)OCO3)C1 (configuration not stated)	none
C[N+]1=C(N)NC2=C3CCCCC3ONC2C1 (configuration not stated)	none (no result: MOR-DOR inv ag, HTR5A inv ctr, HTR5A ag, OPRM1-OPRD1 ag, HTR2A ag)
CC1=NN=C(c2ccc(N)cc2)c2cc3c(cc2C1)OCO3	HTR2A ag 31.4 | OPRM1 ag inactive | m5-HT2A ag conf 39.8
CC12CC[C@H]3[C@@H](CCC4(O)C[C@H](O)CCC34/C=N/NC(=O)Cc3ccccc3)C1(O)CCC2C1=CC(=O)OC1 (some centres not stated)	none
COc1ccc(CCNCc2cccn2C)cc1OC	HTR2A ag 25.1 | OPRM1 ag inactive | m5-HT2A ag conf inactive
CCCCn1c(=O)c(C(=O)Nc2ncccc2C)c(O)c2ccccc21	HGIII-sPLA2 inh 19.8 | sPLA2 confirm inactive | 535nm interf inactive
O=C1NCCCCC1(Cl)Cl	HTR2A ag 17.3 | OPRM1 ag inactive | m5-HT2A ag conf inactive
CN(C)c1ccc(/C=C/[N+](=O)[O-])cc1	HGIII-sPLA2 inh 23.2 | sPLA2 confirm inactive | 535nm interf inactive
Cc1cc(N2CCNC[C@H]2C)ccc1N1CC[C@H](O)C1	none (no result: MOR-DOR inv ag, HTR5A inv ctr, HTR5A ag, OPRM1-OPRD1 ag, HTR2A ag)
Cc1cc(C)n2c(Br)c(CN3CC4CC(C3)c3cccc(=O)n3C4)nc2n1 (configuration not stated)	HTR2A ag 21.9 | OPRM1 ag inactive | m5-HT2A ag conf inactive
NNCc1ccccc1	HGIII-sPLA2 inh 20.0! | sPLA2 confirm inactive | 535nm interf inactive
CCC(C)N1C(=O)/C(=C\c2cc3c4c(c2)CCCN4CCC3)C(=O)NC1=S (configuration not stated)	HGIII-sPLA2 inh 21.6 | sPLA2 confirm 32.8 | 535nm interf inactive | BODIPY interf DR inactive
COC(=O)C1=C(c2cccc(C#N)c2)C[C@@H]2CC[C@H]1N2C(=O)NCCOc1ccccc1	none
Cc1ccc2c(c1)Oc1ccccc1N=C2	none (no result: MOR-DOR inv ag, HTR5A inv ctr, HTR5A ag, OPRM1-OPRD1 ag)
C[C@@H]1CN([C@H](C)CO)C(=O)CCCn2cc(nn2)CO[C@H]1CN(C)C(=O)Oc1cccc2ccccc12	none (no result: MOR-DOR inv ag, HTR5A inv ctr, HTR5A ag, OPRM1-OPRD1 ag)
CN1CCN(C(=O)Cc2ccccc2)CC1	HTR2A ag 20.3 | OPRM1 ag inactive | m5-HT2A ag conf inactive
CC(=O)N1CCC(N2CCCC(C(=O)c3cccc(Cl)c3)C2)CC1 (configuration not stated)	HTR2A ag 35.5 | OPRM1 ag inactive | m5-HT2A ag conf 85.8
Nc1cncc(C(=O)O)c1	HGIII-sPLA2 inh 20.8! | sPLA2 confirm inactive | 535nm interf inactive
